TLR4-MyD88 BLA: blocks binding of human TLR4 to MyD88. actives 0.18% (n = 200,000). HeLa CL3-4 TLR4/MyD88 BLA complementation, FRET ratio. O00206+Q99836. inhibition, % at 8.4 µM; in the data active = inhibition above about 25%
TLR9-MyD88 inh: TLR9-MyD88 interaction inhibition. inhibition, % at 4.98 µM. CHO BLA complementation TLR9-MyD88, CCF4 FRET ratio. actives 0.21% (n = 340,000). AID 504734. Q9NR96+Q99836;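 active = inhibition above the mean over all tested compounds plus 3 SD, cut at about 21% in these data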
Beta2AR agonist: agonists of human beta-2 adrenergic receptor inducing internalization. P07550. Am2.2-beta2AR cells, FAP receptor internalization, flow cytometry. response, % (concentration not given with the values). actives 0.43% (n = 340,000). AID 504454;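 active = response above a set limit, near 3 SD of response in nonfluorescent compounds, cut at about 42% in these data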
Target sequence (P07550 whole entry, looked up): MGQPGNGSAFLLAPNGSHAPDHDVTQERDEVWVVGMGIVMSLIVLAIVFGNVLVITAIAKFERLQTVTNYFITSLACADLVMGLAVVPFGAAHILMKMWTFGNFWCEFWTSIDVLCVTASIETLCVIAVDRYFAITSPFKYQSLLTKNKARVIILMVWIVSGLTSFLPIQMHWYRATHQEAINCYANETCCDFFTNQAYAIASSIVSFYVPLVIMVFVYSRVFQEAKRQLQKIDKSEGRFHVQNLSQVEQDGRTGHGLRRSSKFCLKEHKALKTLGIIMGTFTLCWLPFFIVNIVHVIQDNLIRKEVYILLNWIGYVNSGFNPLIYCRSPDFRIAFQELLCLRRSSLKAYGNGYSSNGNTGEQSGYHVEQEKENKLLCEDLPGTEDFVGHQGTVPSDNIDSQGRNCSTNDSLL
NOD2-RIPK2 inh: NOD2-RIPK2 protein interaction inhibition; O43353; CHO BLA complementation NOD2-RIPK2, CCF4 ratio; inhibition, % at 4.98 µM; actives 0.38% (n = 360,000); AID 624267; in the data active = inhibition above about 21%
NTR1 agonist: NTR1 (human) agonism | P30989 | NTR1-U2OS beta-arrestin-GFP spot imaging, agonist mode | activation, % at 20 µM | actives 0.17% (n = 330,000) | AID 493036;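 active = activation at or above 40% of the spot to cytoplasm intensity ratio, with at least 20 cells analyzed; inconclusive = wells under 20 cells, flagged as cytotoxic or low count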
Bfl-1 A1 inh: inhibitors of the anti-apoptotic protein A1, read as caspase activation; MEF A1-2A-BIM cells, Caspase-Glo 3/7 luminescence, 3 h; percent of clofoctol response, vehicle zero; caspase activation, % (concentration not given with the values); actives 0.066% (n = 330,000); AID 2462;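 active = over half of replicate activation scores above 10%, or exactly half above 10 with the replicate mean above 10; inconclusive = replicate mean below 10 yet half the replicates above 10; inactive = over half of replicates below 10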
Hits are given with their value; i = inactive; ? = inconclusive; nt = no result given. Rows were chosen to be rich in hits. Some 0.97% of all compounds tested hit in one or more screens of this group.

SMILES | TLR4-MyD88 BLA | TLR9-MyD88 inh | Beta2AR agonist | NOD2-RIPK2 inh | NTR1 agonist | Bfl-1 A1 inh
CCOc1cc(/C=C2/C(=O)ON=C2C)ccc1OCc1ccccc1F | i | i | 76.8 | i | 74.7 | i
Cc1ccc(C)c(-c2nn(-c3cc(N4CCN(CCO)CC4)ccc3[N+](=O)[O-])c(=O)c3ccccc23)c1 | i | i | i | 22 | i | i
Cn1c(=O)c(C(=O)NNC(=O)c2cccc(Cl)c2)c(O)c2ccccc21 | nt | i | 77 | i | i | i
CCCCNc1c(-c2ccc(SC(C)CC)c(OC)c2)nc2ccc(Cl)cn12 (stereo not given) | nt | i | 52 | i | i | i
CCOC(=O)c1c(C)[nH]c(C2=NNC(=Nc3ccccc3)SC2)c1C | i | i | i | i | nt | nt
Cc1cc(NC(=O)CSc2nnc(-c3cccc(Cl)c3)o2)no1 | nt | i | i | i | i | i
CCOC(=O)c1c(C)oc2c1c(CN1CCN(CCO)CC1)c(O)c1ccccc12 | i | i | i | i | nt | nt
CCc1ccc(S(=O)(=O)/N=C2\C=CC(=O)c3ccccc32)cc1 | i | nt | nt | nt | i | i
CCOc1cc(/C=N/NC(N)=S)cc(Br)c1OCc1ccccc1C | i | i | i | i | 42 | i
COc1ccc2oc(=O)c(-c3nc(C)cs3)cc2c1 | i | i | i | i | i | i
CC(=O)n1cc(N(C(=O)CCl)c2ccc(Cl)cc2)c2ccccc21 | nt | nt | 46 | i | i | i
CCOc1cc(/C=N/N=C(\N)c2nonc2N)cc(Br)c1OCc1cccc2ccccc12 | i | i | i | i | i | 6.4
Cc1cccc(OCC(=O)NCC(=O)N/N=C/c2cc(Br)cc(Br)c2O)c1 | nt | i | i | i | 52 | i
Cc1cc(C)nc(N/N=C/c2ccccc2OCc2ccc([N+](=O)[O-])cc2)n1 | i | i | 96.7 | i | i | i
COc1ccc(CCNc2nc3ccccc3n3nnnc23)cc1OC | i | i | i | i | i | i
COC(=O)c1ccc(CSc2nnc3nc(C)cc(C)n23)cc1 | i | i | i | i | i | i
COc1cccc(-c2sc3ccccc3c2-c2ccc(OCCN(C)C)cc2)c1 | nt | i | 65 | i | i | i
S=C(c1ccc(-c2ccc(Cl)c(Cl)c2)o1)N1CCOCC1 | i | i | i | i | i | i
O=[N+]([O-])c1cc([N+](=O)[O-])c2cccnc2c1Oc1ccccc1O | i | i | 51 | i | nt | i
C[C@H](NC(=O)C1(c2ccccc2)CCN(C(=O)OC(C)(C)C)CC1)C(=O)N[C@@H](C(=O)O)c1ccccc1 | nt | i | i | i | i | i
Cc1ccc(-c2nn(-c3ccccc3)cc2/C=N/NC(=O)CSc2nnc(C)n2-c2ccccc2)cc1 | i | i | 89 | i | i | i
CCCCNc1c(-c2ccc(SC(C)CC)cc2)nc2cnccn12 (stereo not given) | nt | 54 | i | 69 | i | i
C/C(=C\C(=O)c1ccc(Br)cc1)NCc1ccccc1 | i | i | 46.4 | i | i | i
O=c1oc2ccccc2cc1-c1ccc(O)cc1O | i | i | i | i | i | i
O=C(N=Nc1c(O)[nH]c2ccc([N+](=O)[O-])cc12)c1cc(-c2ccccc2Cl)nc2ccccc12 | i | i | i | i | i | 48
SMILES | TLR4-MyD88 BLA | TLR9-MyD88 inh | Beta2AR agonist | NOD2-RIPK2 inh | NTR1 agonist | Bfl-1 A1 inh
O=c1c2cc(F)ccc2sn1-c1ccc(F)cc1 | nt | i | i | i | i | i
COc1cccc(-n2nc(C#N)c(Cl)cc2=O)c1 | i | i | 84.0 | 69.6 | i | nt
COc1ccc(NC(=O)CN(C)S(=O)(=O)c2cccc3nsnc23)cc1OC | i | i | i | i | i | i
O=C(CSc1cccc[n+]1[O-])NC1CCCCC1 | nt | i | i | i | i | 8.3
CC1(C)SCC(C(=O)O)NC1=O (stereo not given) | i | i | i | i | i | i
CN(c1ccccc1)S(=O)(=O)c1cccc(NC(=O)CSc2ncn[nH]2)c1 | i | i | i | i | i | i

Source: PubChem BioAssay
